# According to PubChem BioAssay (NCI):
# This is part of a sample that, as a whole, favours compounds with a hit. Of some 79,000 tested, about 15% had one in any assay. Values without a mark were called inactive. Activity calls are given as the source filed them. Cut-off read from the data, not from the text of the source: active = growth inhibition above about 70%; inactive = the rest.
# Assays:
# [1] = NCI Yeast Anticancer Drug Screen. Data for the mec2-1 strain (AID 157); settings: S. cerevisiae mec2-1 strain, hits give high values
# Summary of the method: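 Compounds were applied to mec2-1 yeast cells. Their growth was then compared with that of vehicle-treated cultures to give growth inhibition.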
# [2] = NCI Yeast Anticancer Drug Screen. Data for the rad14 strain (AID 159);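 note: 0% = growth of vehicle-treated control cultures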; settings: S. cerevisiae rad14 strain growth inhibition, hits give high values
# Summary of the method: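 Here, inhibition of yeast growth was measured after compound exposure, using a strain with a genetic defect in DNA damage repair and vehicle-treated cultures as the reference.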
# [3] = NCI Yeast Anticancer Drug Screen. Data for the CLN2oe strain (AID 163);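 note: 0% = growth of vehicle-only control cultures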; settings: S. cerevisiae CLN2oe strain, hits give high values
# Summary of the method: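 Cells of an engineered yeast line with disturbed cell-cycle regulation are treated with compound. Inhibition of growth is then calculated relative to the vehicle-treated reference.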
# [4] = NCI Yeast Anticancer Drug Screen. Data for the cln2 rad14 strain (AID 165);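 note: 0% = growth equal to vehicle treated cultures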; settings: S. cerevisiae cln2 rad14 strain, hits give high values
# Summary of the method: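 Strain: cln2 rad14 yeast, altered in cell cycle control and DNA damage repair. Read-out: growth inhibition vs vehicle.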
# [5] = NCI Yeast Anticancer Drug Screen. Data for the bub3 strain (AID 167); settings: S. cerevisiae bub3 mutant strain, hits give high values
# Summary of the method: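 Whole-cell yeast assay. The mutant strain was incubated with compounds, and growth inhibition was determined by comparison with vehicle-treated cells.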
# [6] = NCI Yeast Anticancer Drug Screen. Data for the wt2 strain (AID 169);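 note: 0% = growth of vehicle-treated yeast cultures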; settings: S. cerevisiae wt2 strain growth inhibition, hits give high values
# Summary of the method: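 Growth of compound-treated yeast is measured and expressed as inhibition relative to vehicle-only controls.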
# [7] = NCI Yeast Anticancer Drug Screen. Data for the mlh1 strain (AID 171);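 note: 0% = growth of vehicle-treated control cultures of the same strain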; settings: S. cerevisiae mlh1 strain growth inhibition, hits give high values
# Summary of the method: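 Test agents were incubated with yeast bearing a defined DNA damage repair or cell cycle control alteration; values are growth inhibition normalised to vehicle-treated cultures.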
# [8] = NCI Yeast Anticancer Drug Screen. Data for the sgs1 strain (AID 173);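 note: 0% = growth of vehicle-only control cultures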; settings: S. cerevisiae sgs1 mutant, hits give high values
# Summary of the method: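 Strain with an altered DNA repair or cell cycle pathway exposed to compound. Growth then measured. Value = inhibition versus vehicle control.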
# [9] = NCI Yeast Anticancer Drug Screen. Data for the mlh1 rad18 strain (AID 175); settings: S. cerevisiae mlh1 rad18 strain growth inhibition, hits give high values
# Summary of the method: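 A repair-deficient yeast strain is exposed to test compound, and growth is scored relative to vehicle-treated controls.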
# [10] = NCI Yeast Anticancer Drug Screen. Data for the rad18 strain (AID 177); settings: S. cerevisiae rad18 mutant growth inhibition, hits give high values
# Summary of the method: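 DNA-repair-defective yeast; compound treatment; growth inhibition scored against vehicle.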
# [11] = NCI Yeast Anticancer Drug Screen. Data for the wt1 strain (AID 149);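 note: 0% = growth of vehicle-treated wt1 cultures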; settings: S. cerevisiae wt1 strain (SPY 50644) growth inhibition, hits give high values
# Summary of the method: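 Measured: growth of wt1 yeast under compound versus vehicle treatment, reported as inhibition.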
# [12] = NCI Yeast Anticancer Drug Screen. Data for the rad50EPP+ strain (AID 151);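 note: 0% = growth of vehicle-treated control cultures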; settings: S. cerevisiae rad50 mutant strain, hits give high values
# Summary of the method: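 Measured: growth inhibition of rad50EPP+ yeast. Reference: vehicle-treated controls. Screen uses strains with defined genetic alterations in DNA damage repair or cell cycle control.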
# [13] = NCI Yeast Anticancer Drug Screen. Data for the mgt1 strain (AID 153); settings: S. cerevisiae mgt1 mutant growth inhibition, hits give high values
# Summary of the method: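 Compounds were applied to mgt1 mutant yeast, and growth was then compared against vehicle-treated control cultures to give percent inhibition.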
# [14] = NCI Yeast Anticancer Drug Screen. Data for the rad50 strain (AID 155);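 note: 0% = growth of vehicle-only cultures of the same strain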; settings: S. cerevisiae rad50 strain growth inhibition, hits give high values
# Summary of the method: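 Growth of the mutant yeast was measured after compound exposure and referenced to vehicle-treated cultures.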
# [15] = NCI Yeast Anticancer Drug Screen. Data for the sgs1 mgt1 strain (AID 161);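 note: 0% = growth of cultures given vehicle only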; settings: S. cerevisiae sgs1 mgt1 strain, hits give high values
# Summary of the method: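 This yeast growth screen uses a strain with defined DNA-repair lesions; compound-treated growth is compared with vehicle-treated growth.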
# [16] = at 5.0 µM (retest, dose inferred, filed as 0.5)
# [17] = at 50.0 µM (retest, dose inferred, filed as 5.0)
compound,measurement,setting,value
CN(C)CCn1c2c3ccccc3ccc2c2oc(=O)c3ccccc3c21,growth inhibition,[1]; at 100.0 µM,91% (active)
same,growth inhibition,[2]; at 1.2 µM,3%
same,growth inhibition,[2]; at 3.7 µM,-2%
same,growth inhibition,[2]; at 11.0 µM,35%
same,growth inhibition,[2]; at 33.0 µM,95% (active)
same,growth inhibition,[2]; at 100.0 µM,91% (active)
same,growth inhibition,[3]; at 1.2 µM,-2%
same,growth inhibition,[3]; at 3.7 µM,-3%
same,growth inhibition,[3]; at 11.0 µM,36%
same,growth inhibition,[3]; at 33.0 µM,90% (active)
same,growth inhibition,[3]; at 100.0 µM,89% (active)
same,growth inhibition,[4]; [16],4%
same,growth inhibition,[4]; [17],93% (active)
same,growth inhibition,[4]; at 50.0 µM,84.5% (active)
same,growth inhibition,[5]; at 1.2 µM,-8%
same,growth inhibition,[5]; at 3.7 µM,10%
same,growth inhibition,[5]; [16],3%
same,growth inhibition,[5]; at 11.0 µM,19%
same,growth inhibition,[5]; at 33.0 µM,93% (active)
same,growth inhibition,[5]; [17],95% (active)
same,growth inhibition,[5]; at 50.0 µM,86.8% (active)
same,growth inhibition,[5]; at 100.0 µM,95% (active)
same,growth inhibition,[6]; at 1.2 µM,12%
same,growth inhibition,[6]; at 3.7 µM,3%
same,growth inhibition,[6]; at 11.0 µM,41%
same,growth inhibition,[6]; at 33.0 µM,95% (active)
same,growth inhibition,[6]; at 100.0 µM,95% (active)
same,growth inhibition,[7]; at 1.2 µM,-10%
same,growth inhibition,[7]; at 3.7 µM,-6%
same,growth inhibition,[7]; at 11.0 µM,42%
same,growth inhibition,[7]; at 33.0 µM,95% (active)
same,growth inhibition,[7]; at 100.0 µM,92% (active)
same,growth inhibition,[8]; at 1.2 µM,12%
same,growth inhibition,[8]; at 3.7 µM,16%
same,growth inhibition,[8]; at 11.0 µM,50%
same,growth inhibition,[8]; at 33.0 µM,93% (active)
same,growth inhibition,[8]; at 100.0 µM,92% (active)
same,growth inhibition,[9]; [16],10%
same,growth inhibition,[9]; [17],96% (active)
same,growth inhibition,[9]; at 50.0 µM,82.7% (active)
same,growth inhibition,[10]; at 1.2 µM,0%
same,growth inhibition,[10]; at 3.7 µM,-7%
same,growth inhibition,[10]; at 11.0 µM,53%
same,growth inhibition,[10]; at 33.0 µM,94% (active)
same,growth inhibition,[10]; at 100.0 µM,91% (active)
COC(=O)C1=C(C(=O)OC)C2(C)C=CC1O2 (stereo not drawn),growth inhibition,[11]; at 1.2 µM,0%
same,growth inhibition,[11]; at 3.7 µM,7%
same,growth inhibition,[11]; at 11.0 µM,30%
same,growth inhibition,[11]; at 33.0 µM,62%
same,growth inhibition,[11]; at 100.0 µM,93% (active)
same,growth inhibition,[12]; at 1.2 µM,-11%
same,growth inhibition,[12]; at 3.7 µM,-34%
same,growth inhibition,[12]; at 11.0 µM,-12%
same,growth inhibition,[12]; at 33.0 µM,20%
same,growth inhibition,[12]; at 100.0 µM,19%
same,growth inhibition,[13]; at 1.2 µM,-4%
same,growth inhibition,[13]; at 3.7 µM,-9%
same,growth inhibition,[13]; at 11.0 µM,-3%
same,growth inhibition,[13]; at 33.0 µM,32%
same,growth inhibition,[13]; at 100.0 µM,86% (active)
same,growth inhibition,[14]; at 1.2 µM,-15%
same,growth inhibition,[14]; at 3.7 µM,-13%
same,growth inhibition,[14]; [16],-135%
same,growth inhibition,[14]; at 11.0 µM,7%
same,growth inhibition,[14]; at 33.0 µM,72% (active)
same,growth inhibition,[14]; [17],53%
same,growth inhibition,[14]; at 50.0 µM,81.2% (active)
same,growth inhibition,[14]; at 100.0 µM,91% (active)
same,growth inhibition,[1]; at 1.2 µM,-2%
same,growth inhibition,[1]; at 3.7 µM,-1%
same,growth inhibition,[1]; [16],-43%
same,growth inhibition,[1]; at 11.0 µM,1%
same,growth inhibition,[1]; at 33.0 µM,26%
same,growth inhibition,[1]; [17],43%
same,growth inhibition,[1]; at 50.0 µM,86.8% (active)
same,growth inhibition,[1]; at 100.0 µM,87% (active)
same,growth inhibition,[15]; [16],-55%
same,growth inhibition,[15]; [17],63%
same,growth inhibition,[15]; at 50.0 µM,82.2% (active)
same,growth inhibition,[3]; at 1.2 µM,-7%
same,growth inhibition,[3]; at 3.7 µM,-5%
same,growth inhibition,[3]; at 11.0 µM,-4%
same,growth inhibition,[3]; at 33.0 µM,15%
same,growth inhibition,[3]; at 100.0 µM,42%
same,growth inhibition,[4]; [16],-46%
same,growth inhibition,[4]; [17],-7%
same,growth inhibition,[4]; at 50.0 µM,19.1%
same,growth inhibition,[5]; at 1.2 µM,-9%
same,growth inhibition,[5]; at 3.7 µM,-3%
same,growth inhibition,[5]; [16],-62%
same,growth inhibition,[5]; at 11.0 µM,10%
same,growth inhibition,[5]; at 33.0 µM,75% (active)
same,growth inhibition,[5]; [17],74% (active)
same,growth inhibition,[5]; at 50.0 µM,89.6% (active)
same,growth inhibition,[5]; at 100.0 µM,94% (active)
same,growth inhibition,[6]; at 1.2 µM,-4%
same,growth inhibition,[6]; at 3.7 µM,-3%
same,growth inhibition,[6]; at 11.0 µM,52%
same,growth inhibition,[6]; at 33.0 µM,91% (active)
same,growth inhibition,[6]; at 100.0 µM,97% (active)
same,growth inhibition,[7]; at 1.2 µM,-14%
same,growth inhibition,[7]; at 3.7 µM,-10%
same,growth inhibition,[7]; at 11.0 µM,-7%
same,growth inhibition,[7]; at 33.0 µM,52%
same,growth inhibition,[7]; at 100.0 µM,90% (active)
same,growth inhibition,[8]; at 1.2 µM,-4%
same,growth inhibition,[8]; at 3.7 µM,-4%
same,growth inhibition,[8]; at 11.0 µM,33%
same,growth inhibition,[8]; at 33.0 µM,84% (active)
same,growth inhibition,[8]; at 100.0 µM,95% (active)
same,growth inhibition,[9]; [16],-114%
same,growth inhibition,[9]; [17],48%
same,growth inhibition,[9]; at 50.0 µM,86.2% (active)
same,growth inhibition,[10]; at 1.2 µM,-10%
same,growth inhibition,[10]; at 3.7 µM,-6%
same,growth inhibition,[10]; at 11.0 µM,10%
same,growth inhibition,[10]; at 33.0 µM,62%
same,growth inhibition,[10]; at 100.0 µM,89% (active)
